Laboratory results as given in paper PMC11442847.

Target: Tubulin alpha-1C chain (UniProt Q9BQE3)
Assay: cross-link between two proteins; cross-linking mass spectrometry

Sequence of UniProt Q9BQE3 (Q9BQE3 whole entry): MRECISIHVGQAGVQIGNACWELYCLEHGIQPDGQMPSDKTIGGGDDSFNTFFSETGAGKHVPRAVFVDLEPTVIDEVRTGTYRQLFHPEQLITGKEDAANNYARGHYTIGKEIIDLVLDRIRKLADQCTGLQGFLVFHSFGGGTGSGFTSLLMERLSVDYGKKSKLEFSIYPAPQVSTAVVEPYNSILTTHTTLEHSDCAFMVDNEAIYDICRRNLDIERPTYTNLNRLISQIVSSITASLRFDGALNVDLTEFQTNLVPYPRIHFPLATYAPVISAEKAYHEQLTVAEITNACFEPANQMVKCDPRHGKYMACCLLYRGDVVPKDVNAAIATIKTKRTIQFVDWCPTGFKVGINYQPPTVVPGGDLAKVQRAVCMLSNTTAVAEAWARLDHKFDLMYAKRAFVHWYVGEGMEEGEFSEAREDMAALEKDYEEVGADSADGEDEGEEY

Substance: Tubulin beta chain, P07437
- listed as a hit: yes
